Assay results taken from PubChem BioAssay AID2314 (National Center for Advancing Translational Sciences (NCATS), 2010).
In all, about 300,000 compounds went through this assay and about 37,000 (12%) were called active. Shown is part of a subset that was picked to be rich in actives. Unmarked numbers belong to inactive results. Cut-off read from the data, not from the text of the source: active = max response mostly above about 13% (no sharp cut-off); inactive = mostly below about 14%.

Assay: Cycloheximide Counterscreen for Small Molecule Inhibitors of Shiga Toxin; note: read at 38.3 µM for the half of the compounds with a filed dose; 0% is about no effect
Details: cell reporter, cycloheximide protein synthesis inhibition counterscreen; stronger effect = higher value
Work on `COc1ccc(CNC(=O)CSc2n[nH]c(N)n2)cc1OC` yielded a max response of -3.7%. Compound `COc1ccc(N2CCN(C(=O)CN3C(=O)COc4ccccc43)CC2)cc1` has a max response of -4.68%. For `Cn1c(=N)n(CC(O)c2ccccc2)c2ccccc21` (stereo unspecified), the max response was 70.1% (active). `COCCNC(=S)c1ccc(OC)cc1` gave a max response of 5.78%. Compound `Cc1ccc(-c2cn(S(=O)(=O)c3cccc([N+](=O)[O-])c3)nc2N)cc1` has a max response of -2.07%. With `Cc1nn(CC(=O)Nc2ccc3c(c2)OCO3)c(C)c1[N+](=O)[O-]` the max response was 0.353%. For `CCC(C)Cn1c(O)cc2nn(-c3nc4ccccc4s3)c(=O)c-2c1C` (stereo unspecified), the max response was 3.42%. In the case of `CCS(=O)(=O)c1cc([N+](=O)[O-])c(Sc2ccccc2N)s1`, the max response is reported as 52.5% (active). Work on `S=c1[nH]nc(-c2cccs2)n1/N=C/c1cccs1` yielded a max response of 8.89%. `O=c1oc2ccccc2c(CNc2ccccc2)c1[N+](=O)[O-]` showed a max response of -2.06%. For `O=C(Nc1ccccc1F)c1ccc2c(c1)OCO2`, the max response was 41.4% (active). For `COc1cc(OC)c(C(=S)N2CCCC2)cc1OC`, the max response was -2.47%. Compound `CCOC(=O)C(=CNNc1ccsc1C(=O)OC)C(=O)OCC` has a max response of 12.1%. For `Cc1csc(NC(=O)CN2CCCCCC2)n1`, the max response was 2.46%. Compound `O=C(CCc1ccccc1)NNc1ccc(F)cc1` has a max response of -0.637%. With `OCCNc1nc(Nc2ccc(Cl)c(Cl)c2)nc2ccccc12` the max response was 10.5% (active). Compound `O=C(Nc1cccc(F)c1)c1ccc(S(=O)(=O)N2CCCC2)cc1` has a max response of -1.88%. In the case of `Cc1ccc(OCC(=O)NCCCNC(=O)c2cccnc2)cc1C`, the max response is reported as -4.42%. With `CN(C)c1ccc(S(=O)(=O)NCC(=O)NCC2CCCCC2)cc1[N+](=O)[O-]` the max response was -5.92%. In the case of `CCOC(=O)C1=C(c2ccccc2)NC(=O)NC1c1cc(OC)c(OC)cc1OC` (stereo unspecified), the max response is reported as 1.07%. Work on `COc1cc(OC)cc(C(=O)NC(=S)N2CCN(c3ccc(C(F)(F)F)cc3[N+](=O)[O-])CC2)c1` yielded a max response of 4.72%. Compound `O=C(C(NS(=O)(=O)c1cccc2nsnc12)c1ccccc1)N1CCN(c2ccccc2)CC1` (stereo unspecified) has a max response of 4.26%. `Cc1ccc(S(=O)(=O)N(C)C)cc1NC(=O)c1n[nH]c(=O)c2ccccc12` gave a max response of -4.46%. Work on `CSc1nc(-c2ccco2)nn1C(=O)c1ccccc1Cl` yielded a max response of 1.46%. Compound `O=C(CN1C(=O)/C(=C/c2ccccc2F)Sc2ccccc21)NCc1cccnc1` has a max response of 8.85%. `CS(=O)(=O)N1CCN=C1SCc1ccc(F)cc1` showed a max response of -2.32%. Work on `O=C(Nc1cccc(Cl)c1N1CCOCC1)c1cccnc1` yielded a max response of 6.59%. In the case of `CCCN(CCC)S(=O)(=O)c1ccc(C(=O)N2CC3CCC(CC3)C2)cc1`, the max response is reported as -1.36%. `N#C/C(=C(/O)COC(=O)COc1ccc(Cl)cc1)c1nc2ccccc2[nH]1` showed a max response of -7.7%. With `Cc1nc(COc2cccc(Cl)c2)sc1C(=O)/C=C/N(C)C` the max response was 40.9% (active). Work on `COc1cc(C2NC(=O)NC(c3ccccc3)=C2C(C)=O)c(Br)cc1OCC(N)=O` (stereo unspecified) yielded a max response of -1.35%. `O=C(NCCc1ccc(Cl)cc1Cl)c1cc([N+](=O)[O-])c[nH]c1=O` showed a max response of -5.02%. In the case of `O=C(CNC(=O)OCc1ccccc1)NC1CCCCNC1=O` (stereo unspecified), the max response is reported as 1.1%. Compound `Cc1cc(-c2cccs2)nc(-n2cccc2)n1` has a max response of 16.4%. With `Cn1nc(-c2ccccc2)c(-c2nc(-c3ccc(Cl)cc3)no2)c1Cl` the max response was 7.15%. For `COc1ccc(OC)c(S(=O)(=O)N2CCCC(C(=O)NCCc3ccccc3)C2)c1` (stereo unspecified), the max response was 8.7%. For `O=C(CSc1ccc(-c2ccccc2)nn1)NCC1CCCO1` (stereo unspecified), the max response was 8.54%. With `COc1cccc(NC(=O)C/C(C)=N/NC(=O)C2CCCCC2)c1` the max response was 1.09%. For `Cc1cc(C)n(CC(O)COc2ccc(C(C)(C)C)cc2)n1` (stereo unspecified), the max response was 10.5%. With `COc1ccc(-c2c(C#Cc3ccccc3)c3ccccc3n2C)cc1` the max response was 40% (active). `c1ccc(-c2cn3c(n2)CCc2ccc4cccnc4c2-3)cc1` showed a max response of 11.1%. In the case of `Oc1ccccc1-c1cc(-c2ccc(Cl)cc2)n[nH]1`, the max response is reported as 29% (active). `CC(C)(C)c1ccc(C(=O)NCc2nnc(SCC(=O)N3CCCc4ccccc43)n2-c2ccccc2)cc1` showed a max response of -1.48%. With `CN(C)/C=C(/C(=O)c1ccc(Cl)cc1)S(=O)(=O)c1ccccc1` the max response was 50.5% (active). With `CCOC(=O)/C(C#N)=C/c1ccc(N2CCN(Cc3ccccc3)CC2)cc1` the max response was 10.2% (active). In the case of `Cc1cc(OCCCCOc2ccc(C#N)cc2)ccc1[N+](=O)[O-]`, the max response is reported as -6.16%. `CCCn1nc(C(=O)N2CCCc3ccccc32)c2ccccc2c1=O` gave a max response of -1.1%. With `CCOc1ncccc1C(=O)NCCc1ccc(OC)cc1` the max response was -4.4%. With `O=C(c1cccc([N+](=O)[O-])c1)N1CCN(C(=O)c2ccco2)CC1` the max response was -0.729%. `Cc1ccc(OCC(=O)Nc2nnc(-c3ccco3)s2)cc1` showed a max response of -1.91%. `Cc1ccc(Cn2nnc3c(=O)[nH]c(C4CCN(S(=O)(=O)/C=C/c5ccccc5)CC4)nc32)cc1` gave a max response of -2.92%. Compound `CN(NS(=O)(=O)c1cccs1)c1ncc(C(F)(F)F)cc1Cl` has a max response of -0.853%. Work on `COC(=O)c1cccc(N(CC(=O)NCC2CCCO2)C(=O)CCC(=O)Nc2cc(C)on2)c1` (stereo unspecified) yielded a max response of -2.44%. In the case of `O=S(=O)(c1ccc(Br)cc1)n1ccc2ccccc21`, the max response is reported as -2.94%. With `Cc1cs/c(=N\N=C\c2ccc(O)cc2)n1Cc1ccco1` the max response was 21.5% (active). Compound `CCn1c(SCC(=O)c2ccc3ccccc3c2)nnc1-c1cccs1` has a max response of -2.54%. With `O=C(/C=C/c1cccs1)c1cc(Cl)ccc1OC(=O)N1CCOCC1` the max response was 23.9% (active). In the case of `COc1cc(NC(=O)c2ccc(-c3csc(C)n3)cc2)c(OC)cc1Cl`, the max response is reported as -4.02%. With `CCN(CC(=O)NCCCN1CCOCC1)S(=O)(=O)c1cc(Cl)ccc1Cl` the max response was 5.99%. `CCOC(=O)[C@H]1[C@H]2COc3cc(OC)ccc3[C@@H]2N2C(=O)N(c3ccc(Br)cc3)C(=O)[C@@]12C` showed a max response of -2.74%. `COC(=O)c1cc(C(=O)NC(C)C2CC3CCC2C3)cc([N+](=O)[O-])c1` (stereo unspecified) showed a max response of -12.3%.
